Each structure is given as a SMILES string. Where “and” joins values, the source holds several entries; their conditions need not be identical. Identical values can stand only once. Inconclusive results are not listed. Calls of active or inactive are those of the source. Unless noted, calls come from the whole dose curve; as a rule, active = well fitted curve in the direction sought with a large enough effect in the repeat runs; inconclusive = weak or mixed curves; inactive = no such curve, though single readings can be large; an effect the other way counts as inactive or inconclusive.

The nature of test [1]: qHTS assay to identify small molecule agonists of the peroxisome proliferator-activated receptor delta (PPARd) signaling pathway - cell viability counter screen (AID 743211). Note: nearly all actives have a fitted effect of over 55% in size. Put shortly: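 Multiplexed format: after the 2 h room-temperature LiveBLAzer B/G FRET step, CellTiter-Glo was added to the same wells. Luminescence after 30 min gave cell viability; compound exposure was 17 h at 37C.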
In general terms: qHTS replaces the single test concentration by a dilution series.

A short description of test [2]: qHTS assay to identify small molecule antagonists of the peroxisome proliferator-activated receptor delta (PPARd) signaling pathway - cell viability counter screen (AID 743213). Note: nearly all actives have a fitted effect of over 50% in size. Note: potency is the fitted concentration of half-maximal effect. Put shortly: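 Agonist-stimulated (L165041, 300 nM final) HEK293H PPARd UAS-bla cells are exposed to compounds for 17 h at 37 C, and ATP-based luminescence (CellTiter-Glo) from the same wells reports cytotoxicity.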

Test [3] concerns the target Bile acid receptor (Homo sapiens) (UniProt Q96RI1). As to the kind of experiment: qHTS assay to identify small molecule antagonists of the farnesoid-X-receptor (FXR) signaling pathway (AID 743217; active = well fitted inhibition curve with a large enough effect in the signal ratio in the repeat runs, not every such curve was filed as active; the % refers to the signal ratio). In outline: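 FRET fluorescence after 2 h room-temperature LiveBLAzer loading gives the readout. Prior step: FXR-bla HEK 293T cells, seeded and incubated 5 h, received test compounds plus 50 uM final CDCA for 16 h at 37 °C.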

Test [4] can be described thus: qHTS assay to identify small molecule agonists of the farnesoid-X-receptor (FXR) signaling pathway - cell viability counter screen (AID 743218). Note: nearly all actives have a fitted effect of over 45% in size. Put shortly:
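Readout: CellTiter-Glo luminescence, 30 min RT, multiplexed after the FXR-bla FRET reading. HEK 293T FXR-UAS-bla cells received compound 5 h post-plating and were incubated 16 h at 37 C.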

Test [5] has as its target Bile acid receptor (Homo sapiens) (UniProt Q96RI1). As to the kind of experiment: qHTS assay to identify small molecule agonists of the farnesoid-X-receptor (FXR) signaling pathway (AID 743220; active = well fitted activation curve with a large enough effect in the signal ratio in the repeat runs, not every such curve was filed as active; the % refers to the signal ratio). In outline:
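FXR-UAS-bla HEK 293T cells carrying a UAS-driven beta-lactamase reporter were plated for 5 h at 37C/5% CO2, then exposed to DMSO-dissolved Tox21 10K compounds for 16 h at 37C. A LiveBLAzer B/G FRET substrate was loaded for 2 h at room temperature before fluorescence reading.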

Test [6] is described as follows: qHTS assay to identify small molecule antagonists of the farnesoid-X-receptor (FXR) signaling pathway - cell viability counter screen (AID 743221; active = well fitted cell-killing curve with a large enough effect in the repeat runs, not every such curve was filed as active; note: nearly all actives have a fitted effect of over 50% in size). Put shortly:
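CellTiter-Glo, 30 min RT, luminescence; same wells as the LiveBLAzer FRET read. Cells: FXR-UAS-bla HEK 293T. Treatment: compound with chenodeoxycholic acid 50 uM final, 16 h at 37 C.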

Test [7] concerns the target Vitamin D3 receptor (Homo sapiens) (UniProt P11473). As to the kind of experiment: qHTS assay to identify small molecule agonists of the vitamin D receptor (VDR) signaling pathway (AID 743222; calls by dose curve). In outline:
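Following 4 h attachment at 37C, VDR-bla cells (2,000 per well) received DMSO-dissolved compounds or controls. After 16 h incubation, LiveBLAzer B/G FRET substrate was added and fluorescence read 2 h later at room temperature.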

Test [8] in a line: qHTS assay to identify small molecule agonists of the vitamin D receptor (VDR) signaling pathway - cell viability counter screen (AID 743224). Note: nearly all actives have a fitted effect of over 50% in size. Note: potency is the fitted concentration of half-maximal effect. In outline: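 In parallel with the bla FRET readout, cytotoxicity toward VDR-bla cells after 16 h compound exposure was assessed by CellTiter-Glo, with luminescence recorded after a 30 min room-temperature incubation.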
Test [9] in a line: qHTS assay to identify small molecule antagonists of the vitamin D receptor (VDR) signaling pathway - cell viability counter screen (AID 743225). Note: nearly all actives have a fitted effect of over 50% in size. Note: potency is the fitted concentration of half-maximal effect. In outline: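 Cytotoxicity toward the VDR-bla HEK 293T line was scored by ATP-based CellTiter-Glo luminescence, read in the wells already used for the beta-lactamase readout after 16 h compound treatment under 3 nM 1-alpha,25-dihydroxyvitamin D3 stimulation.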

Test [10] is described as follows: qHTS assay to identify small molecule agonists of the NFkB signaling pathway - cell viability counter screen (AID 1159515; calls by dose curve; note: series mostly up to about 61 µM; nearly all actives have a fitted effect of over 55% in size). Put shortly:
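Plate 2,000 NFkB-bla ME-180 cells/well; incubate overnight. Add compounds, 5 hr at 37 C. Add FRET substrate, 1.5 hr RT. Add CellTiter-Glo, 30 min RT; read luminescence.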

Test [11] is described as follows: qHTS assay to identify small molecule agonists of the endoplasmic reticulum stress response signaling pathway (AID 1159516; active = well fitted activation curve with a large enough effect in the signal ratio in the repeat runs, not every such curve was filed as active; the % refers to the signal ratio). In outline: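 Beta-lactamase expression from the ER stress response element in HeLa reporter cells is quantified with the LiveBLAzer B/G FRET substrate, read at 405 nm excitation after 2 hr at room temperature, following 5 hr compound treatment at 37 C.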

Test [12] in a line: qHTS assay to identify small molecule antagonists of the retinoid-related orphan receptor gamma (ROR-gamma) signaling pathway - cell viability counter screen (AID 1159520). Note: nearly all actives have a fitted effect of over 50% in size. In outline:
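Tet-on ROR gamma CHO cells (1,000/well) were plated 4 hr, given compounds in DMSO for 2 hr at 37 C, then induced with 1 uM final doxycycline for 16 hr. Viability was read as ATP by CellTiter-Glo luminescence after 30 min.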

The target in test [13] is Nuclear receptor ROR-gamma (Homo sapiens) (UniProt P51449). As to the kind of experiment: qHTS assay to identify small molecule antagonists of the retinoid-related orphan receptor gamma (ROR-gamma) signaling pathway (AID 1159521; note: nearly all actives have a fitted effect of over 50% in size; note: potency is the fitted concentration of half-maximal effect). Put shortly:
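Readout: ONE-Glo luciferase luminescence, 30 min at room temperature. System: Tet-on RORγ CHO, RORE-LUC. Sequence: compound 2 h, doxycycline 1 uM final, 16 h at 37 C.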

The nature of test [14]: qHTS assay to identify small molecule agonists of the AP-1 signaling pathway - cell viability counter screen (AID 1159525; calls by dose curve; note: nearly all actives have a fitted effect of over 55% in size; note: potency is the fitted concentration of half-maximal effect). Put shortly:
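Each titration point was normalised to DMSO and tetra n-octyl ammonium bromide controls. The read was Cell Titer Glo luminescence after 30 min at RT, following 5 h compound exposure of ME-180 AP-1-bla cells at 37 °C.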

The nature of test [15]: qHTS assay to identify small molecule agonists of the AP-1 signaling pathway (AID 1159526; calls by dose curve).
The target of test [16] is Retinoic acid receptor RXR-alpha (Homo sapiens) (UniProt P19793). As to the kind of experiment: qHTS assay to identify small molecule agonists of the RXR signaling pathway (AID 1159527; calls by dose curve; note: nearly all actives have a fitted effect of over 35% in size). Put shortly: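 Reporter activation is measured as beta-lactamase activity via FRET substrate cleavage (emission 460/530 nm) in HEK 293T cells expressing an RXR-alpha-driven bla construct, following 16 hr compound exposure at 37 C.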

The target in test [17] is Peroxisome proliferator-activated receptor delta (Homo sapiens) (UniProt Q03181). As to the kind of experiment: qHTS assay to identify small molecule agonists of the peroxisome proliferator-activated receptor delta (PPARd) signaling pathway (AID 743212; calls by dose curve). In outline:
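Cells expressing a UAS-driven beta-lactamase reporter (PPARd-bla HEK293H) were given test compounds after a 5 h settle and kept at 37 C. Reporter activity was then measured as FRET fluorescence using LiveBLAzer B/G substrate.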

Test [18] addresses Vitamin D3 receptor (Homo sapiens) (UniProt P11473). As to the kind of experiment: qHTS assay to identify small molecule antagonists of the vitamin D receptor (VDR) signaling pathway (AID 743223; active = well fitted inhibition curve with a large enough effect in the signal ratio in the repeat runs, not every such curve was filed as active; the % refers to the signal ratio). Put shortly:
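After VDR-bla cells are plated and left 4 h at 37C, DMSO-dissolved compounds and 3 nM (final) calcitriol agonist are added. Incubation continues 16 h at 37C; FRET beta-lactamase substrate then develops 2 h at room temperature.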

Chain of Bile acid receptor (Homo sapiens) (Q96RI1 whole entry, looked up): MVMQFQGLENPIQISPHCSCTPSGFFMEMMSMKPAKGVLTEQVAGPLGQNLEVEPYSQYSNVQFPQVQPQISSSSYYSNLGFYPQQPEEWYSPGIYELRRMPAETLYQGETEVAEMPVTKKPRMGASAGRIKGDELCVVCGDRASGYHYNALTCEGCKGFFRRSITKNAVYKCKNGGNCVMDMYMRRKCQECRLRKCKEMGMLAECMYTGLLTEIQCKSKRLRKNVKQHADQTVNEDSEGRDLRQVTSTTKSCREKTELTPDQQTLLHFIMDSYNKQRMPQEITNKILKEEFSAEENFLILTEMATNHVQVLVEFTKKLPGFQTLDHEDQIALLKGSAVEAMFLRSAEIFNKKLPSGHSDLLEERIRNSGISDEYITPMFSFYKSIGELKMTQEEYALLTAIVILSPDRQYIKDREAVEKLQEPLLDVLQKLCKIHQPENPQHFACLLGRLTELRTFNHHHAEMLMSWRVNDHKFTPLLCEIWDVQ
Chain of Vitamin D3 receptor (Homo sapiens) (P11473 whole entry, looked up): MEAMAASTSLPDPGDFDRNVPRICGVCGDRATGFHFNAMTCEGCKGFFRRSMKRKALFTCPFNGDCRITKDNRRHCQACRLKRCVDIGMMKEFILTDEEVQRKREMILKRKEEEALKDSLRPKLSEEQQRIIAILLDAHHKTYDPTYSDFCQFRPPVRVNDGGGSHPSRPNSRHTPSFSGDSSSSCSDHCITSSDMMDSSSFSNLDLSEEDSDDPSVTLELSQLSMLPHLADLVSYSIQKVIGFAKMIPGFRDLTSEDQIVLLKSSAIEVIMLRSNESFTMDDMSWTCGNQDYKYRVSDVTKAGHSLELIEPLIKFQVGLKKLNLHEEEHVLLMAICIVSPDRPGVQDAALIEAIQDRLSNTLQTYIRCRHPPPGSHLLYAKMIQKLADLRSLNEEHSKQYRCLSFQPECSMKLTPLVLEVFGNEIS
Chain of Peroxisome proliferator-activated receptor delta (Homo sapiens) (Q03181 whole entry, looked up): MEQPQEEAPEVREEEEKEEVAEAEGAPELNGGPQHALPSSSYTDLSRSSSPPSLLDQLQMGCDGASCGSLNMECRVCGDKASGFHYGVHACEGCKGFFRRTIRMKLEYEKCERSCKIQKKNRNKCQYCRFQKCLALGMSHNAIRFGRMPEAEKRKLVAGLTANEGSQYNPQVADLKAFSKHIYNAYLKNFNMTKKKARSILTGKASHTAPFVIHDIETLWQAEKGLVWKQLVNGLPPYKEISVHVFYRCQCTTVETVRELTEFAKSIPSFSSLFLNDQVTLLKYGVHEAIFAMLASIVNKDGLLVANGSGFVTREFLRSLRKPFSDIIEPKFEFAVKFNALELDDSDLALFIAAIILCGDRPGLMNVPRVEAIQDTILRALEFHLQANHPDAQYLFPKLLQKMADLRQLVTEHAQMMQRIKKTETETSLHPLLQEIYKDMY
Chain of Retinoic acid receptor RXR-alpha (Homo sapiens) (P19793 whole entry, looked up): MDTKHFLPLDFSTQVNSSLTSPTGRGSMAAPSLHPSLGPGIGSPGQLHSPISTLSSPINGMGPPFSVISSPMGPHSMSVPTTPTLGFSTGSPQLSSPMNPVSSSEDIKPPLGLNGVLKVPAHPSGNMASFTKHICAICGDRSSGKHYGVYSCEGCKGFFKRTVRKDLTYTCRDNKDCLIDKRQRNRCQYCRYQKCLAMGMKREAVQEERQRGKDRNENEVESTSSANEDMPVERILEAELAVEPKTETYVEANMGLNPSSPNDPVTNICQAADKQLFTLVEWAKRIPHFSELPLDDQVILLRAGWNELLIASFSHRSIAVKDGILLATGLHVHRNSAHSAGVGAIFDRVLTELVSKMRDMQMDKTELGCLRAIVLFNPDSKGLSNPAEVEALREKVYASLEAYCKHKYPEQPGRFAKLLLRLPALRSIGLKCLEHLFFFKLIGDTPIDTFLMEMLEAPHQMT

As for `O=[N+]([O-])/N=C1\NCCN1Cc1ccc(Cl)nc1`, the Potency entry in [1], in [2], in test [3], in test [4], in test [5] and in test [6] was “inactive” throughout. Further, the Potency result in test [8], in test [9], in test [10], in test [11], in [12] and in [13] was “inactive” each time. Besides, in [14], the Potency entry was “inactive”. Also, the compound was called inactive in [7] and in [15].

For `CC(C)COC(=O)c1ccccc1C(=O)OCC(C)C`, the Potency result in [1], in test [2], in test [3], in test [5], in test [6] and in test [8] was “inactive” each time. Moreover, the Potency result in test [9], in test [10], in [11], in test [12], in test [13] and in [14] was “inactive” throughout. Also, the Potency result in [16] was “inactive”.

As for `C[C@]12CCC(=O)C=C1CC[C@@H]1[C@@H]2CC[C@@]2(C)[C@H]1CC[C@]2(C)O`, the Potency entry in test [17], in [2], in [4], in test [6], in test [9] and in [10] was “inactive” throughout. The Potency result in test [11], in [12] and in [14] was “inactive” throughout. Also, the Potency in [13] is 15.5 µM (active) and 26.6 µM (active). Also, the compound was called inactive in test [15].

On to `CC(C)Nc1ccc(Nc2ccccc2)cc1`, for which the Potency entry in test [17], in test [5], in test [6], in test [10] and in test [11] was “inactive” in each case. Further, the Potency in test [2] is 43.6 µM (active); in [8] it was 43.5 µM (active) and 43.6 µM (active); in test [9] it was 43.6 µM (active); in [13] it was 38.4 µM (active) and 54.5 µM (active); in [14], 43.5 µM (active) and 54.9 µM (active).

With `CCOC(=O)c1ccccc1N`, the Potency result in test [17], in [2], in test [3], in test [4], in [5] and in [6] was “inactive” each time. Moreover, the Potency result in [18], in test [8], in [9], in test [10], in test [11] and in test [12] was “inactive” in each case. In addition, the Potency entry in test [13] and in test [14] was “inactive” in each case. The compound was called inactive in test [7] and in test [15].
